Experimental data reported in PubChem BioAssay (NCI).
The panel holds about 83,000 compounds, 20% with a hit somewhere; the sample as a whole holds those more often.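 Single-dose data. Exposure time 48 hours. Values below 10 considered active.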 Active and inactive are the calls of the source.

The compounds below were run on HL-60(TB) leukemia (assay: NCI-60 one-dose screen, 48 h (100 = growth as untreated, 0 = no growth, -100 = all killed)). Details: 10 µM unless noted.

Compound | growth
COc1ccccc1N1CCCSC1=Nc1ccccc1 | 50.1% (inactive)
COC(=O)[C@]12CC[C@@H](C)[C@H](C)[C@@H]1C1=CC[C@@H]3[C@@]4(C)C[C@@H](OC(=O)c5ccco5)[C@H](O)[C@@](C)(CO)[C@@H]4[C@H](O)C[C@@]3(C)[C@]1(C)CC2 | -79.6% (active)
O=C(CCN1CCCC1)Nc1ccc2c(NCCc3ccccc3)c3ccccc3nc2c1 | -58% (active)
Cc1ccc(=O)n(-c2ccc(Br)cc2F)c1 | 106% (inactive)
Cc1ccc(/C=C/c2c(C(=O)/C=C/c3ccc(Cl)cc3)c(C)nc3ccccc23)cc1 | -8.89% (active)
NC1=CC(=O)C(=O)c2ccccc21 | 39.2% (inactive)
N#C/C(=C\c1ccc(Br)cc1)n1nnc2c(F)cccc21 | 0.171% (active)
COc1ccc(C(=NN=C(N)N)c2ccc(OC)cc2)cc1 | 15.5% (inactive)
CC(=O)N(N=O)c1ccc([N+](=O)[O-])cc1Cl | 55.7% (inactive)
O=C(Cn1ccnc1)Nc1ccc(-c2nc3ccccc3s2)cc1 | 77.3% (inactive)
Nc1ncc(-c2ccc3ncnc(N4CCc5ccc(Cl)cc54)c3c2)cn1 | -51.1% (active)
COc1ccc(-c2nc3ccccn3c2-c2nc3ccc(Cl)cc3[nH]2)cc1 | 74.8% (inactive)
COc1cc(C2C(C#N)=C(c3c[nH]c4ccccc34)Nc3nc(N)[nH]c(=O)c32)cc(OC)c1OC (configuration not stated) | 42.1% (inactive)
CC(=O)c1ccc(-n2cc(CN3CCN(c4cc5c(cc4F)c(=O)c(C(=O)O)cn5C4CC4)CC3)nn2)cc1 | 99% (inactive)
O=C(/C=C/C12c3ccccc3C(c3ccccc31)C1C(=O)NC(=O)C12)c1ccc(Cl)cc1 (configuration not stated) | -6.98% (active)
O=C(O)c1cn(C2CC2)c2cc(N3CCN(Cc4nc5c(cnn5-c5ccc([N+](=O)[O-])cc5)c(=O)[nH]4)CC3)c(F)cc2c1=O | 92.8% (inactive)
CCNc1nc(S(=O)(=O)CC)nc2ccccc12 | 91.8% (inactive)
Cc1ccccc1CNc1ncnc2[nH]ncc12 | 49.2% (inactive)
Nc1ccc2c(c1)C(=O)NC2=O | 71.1% (inactive)
CCN(CC)CC(C)Nc1ccc(C)c2sc3ccccc3c(=O)c12 (configuration not stated) | 50.8% (inactive)
O=C(Nc1cccc(F)c1)Nc1cccc(Cl)c1 | -10.6% (active)
O=c1[nH]nc(-c2ccc(Br)cc2)cc1Cc1ccc(O)cc1 | 85.4% (inactive)
Cc1cc(N2CCN(C)CC2)nc(N(CCNc2ccnc3cc(Cl)ccc23)Cc2ccco2)n1 | 8.29% (active)
NC(=N\N=C/c1ccccc1[N+](=O)[O-])/C(N)=N\N=C/c1ccccc1[N+](=O)[O-] | 105% (inactive)
Cc1ccc2nc(-c3ccc(N(C)C)c(Br)c3)cn2c1 | 36.8% (inactive)
O=c1[nH]c(O)c(/C=C2/C=Nc3ccccc32)[nH]1 | 35.4% (inactive)
O=C(CNc1nc2ccccc2s1)Nc1ccc(-c2nc3ccccc3s2)cc1 | 99.1% (inactive)
